Neddyl block: inhibitors of cullin neddylation, primary screen, biochemical, TR-FRET, uHTS, NAE and Ubc12. NEDD8-conjugating enzyme Ubc12 (Homo sapiens) + NEDD8-activating enzyme E1 regulatory …. inhibition, % at 25 µM. hit rate 0.58% among 360,000. AID 651699, 2012; in the data active means inhibition above about 36%
Target sequence (P61081 whole entry, looked up): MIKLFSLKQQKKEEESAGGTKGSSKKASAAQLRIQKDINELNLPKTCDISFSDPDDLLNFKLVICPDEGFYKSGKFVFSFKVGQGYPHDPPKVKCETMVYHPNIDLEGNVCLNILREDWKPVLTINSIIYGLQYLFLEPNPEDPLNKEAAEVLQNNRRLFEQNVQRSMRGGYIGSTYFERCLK
Target sequence (Q13564 whole entry, looked up): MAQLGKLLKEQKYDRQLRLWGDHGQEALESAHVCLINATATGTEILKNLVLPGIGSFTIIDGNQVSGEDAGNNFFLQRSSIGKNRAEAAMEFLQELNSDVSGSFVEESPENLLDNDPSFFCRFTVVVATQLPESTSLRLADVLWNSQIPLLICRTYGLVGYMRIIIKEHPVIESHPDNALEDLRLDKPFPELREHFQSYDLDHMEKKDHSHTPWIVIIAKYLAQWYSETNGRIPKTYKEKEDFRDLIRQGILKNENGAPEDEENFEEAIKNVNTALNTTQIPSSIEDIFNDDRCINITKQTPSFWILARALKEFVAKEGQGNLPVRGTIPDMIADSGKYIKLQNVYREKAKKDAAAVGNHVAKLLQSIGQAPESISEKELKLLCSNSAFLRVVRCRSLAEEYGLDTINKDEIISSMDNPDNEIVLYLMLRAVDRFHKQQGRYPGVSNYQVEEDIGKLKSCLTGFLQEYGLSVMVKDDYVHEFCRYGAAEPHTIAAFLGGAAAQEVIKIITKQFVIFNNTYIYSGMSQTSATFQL
Bfl-1 A1 inh: caspase 3/7 activation in MEF A1-2A-BIM cells, primary screen, A1 inhibitor project, cell-based, luminescence, HTS. Caspase-Glo 3/7 luminescence, 3 h; percent of clofoctol response, vehicle zero. hit rate 0.066% among 330,000. AID 2462, 2010. caspase activation, % (no concentration beside the values);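 active means over half of replicate activation scores above 10%, or exactly half above 10 with the replicate mean above 10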
dFosB act-1: activators of delta FosB homodimer, primary screen, biochemical, fluorescence polarization, TAMRA-CDK5 oligo, single point; Protein FosB (Mus musculus), P13346; purified delta FosB; percent of positive-control signal above neutral wells; activation, % at 25 µM; hit rate 0.99% among 340,000;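 active means mean activation above about 17%, with every replicate also reaching it, limit read from the data, passing the limit was not always enough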
GSIS activator: GLuc luminescence reporter in INS-1E cells, primary screen for activators of glucose-dependent secretion of insulin. activation, % at 16.6 µM. INS-1E GLuc reporter insulin secretion, 2-3 h. hit rate 0.61% among 370,000;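 active means lowest replicate activation of at least 40%, so every replicate reaches that level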;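 further: 0% = median of neutral control wells and 100% = median of IBMX positive control wells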
Vif imaging: HIV Vif self-association inhibitors, primary screen, imaging, HEK293T, single point; HEK293T cells, Vif self-association by quenched fluorescence, 24 h; hit rate 0.35% among 340,000; inhibition, % at 7.49 µM; in the data active means inhibition above about 50%, passing the limit was not always enough
dFosB act-2: activators of mouse delta FosB DNA binding, confirmation, biochemical, fluorescence polarization, TAMRA-CDK5 oligo, cherry-picked samples | shares compounds with dFosB act-1 | 2,400 tested, under 10 active | AID 588690, 2011 | purified delta FosB; normalised: neutral wells 0, positive control 100 | activation, % at 24.9 µM;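 active means highest replicate activation at or above 34% and every replicate reaching that threshold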;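 further: higher polarization means more probe DNA bound by delta FosB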
* marks the source's active call; other numbers are inactive results; i = inactive; nt = no result shown; ! = not active in a repeat. Most compounds without a hit are left out; they make up all but 1.9% or so of the library.

SMILES	Neddyl block	Bfl-1 A1 inh	dFosB act-1	GSIS activator	Vif imaging	dFosB act-2
COCCNC(=O)NC1(C(F)(F)F)Oc2ccc(Cl)cc2O1 (stereo not drawn)	-10	3	-4	-7	19	nt
O=C(N/N=C/c1ccc(OC(=O)c2cccs2)cc1)c1ccc(F)cc1	3	-3	33*	nt	-5	-1
COc1ccc(C(C#N)N2N=C(c3ccccc3)CC2c2ccccc2)cc1OC (stereo not drawn)	10	2	-5	-31	1	nt
C[C@H](CO)N1C[C@H](C)[C@H](CN(C)C(=O)NC2CCCC2)Oc2ncc(-c3ccncc3)cc2C1=O	nt	nt	nt	17	nt	nt
O=C(Nc1cc(Cl)ccc1Cl)c1ccc(-c2ccccc2)cc1	-12	0	1	6	-1	nt
C#CCOCCOCCOCCNc1nc(N2CCN(C(=O)[C@H]([C@@H](C)CC)n3cc([C@@H](N)Cc4ccc(O)cc4)nn3)CC2)nc(N2CCN(C(=O)[C@H](CCCCN)n3cc([C@@H](N)C(C)CC)nn3)CC2)n1 (stereo partly drawn)	5	0	23*	nt	-2	4
O=C(COC(=O)COc1ccc(Cl)cc1Br)NC1CCCC1	-5	nt	nt	nt	nt	nt
CC(=O)Nc1ccc2nc(NC(=O)COc3ccc(C)cc3)sc2c1	-159	-1	19*	nt	-1	-6
O=C(COC(=O)c1ccccc1NC(=O)c1ccco1)NCc1ccc2c(c1)OCO2	4	0	30*	nt	-7	2
C[C@@H]1CN([C@H](C)CO)C(=O)c2cc(-c3ccc(C#N)cc3)cnc2O[C@@H]1CN(C)C(=O)Nc1ccc(F)cc1	nt	nt	nt	3	nt	nt
Cc1ccc(C(=O)Nc2c(N)nc(SCC(=O)Nc3cc(C)on3)[nH]c2=O)cc1	-2	-2	26*	-11	nt	-7
NNc1nc(Nc2ccccc2)nc(Nc2ccccc2)n1	1	0	46*	19	-15	-7
Cc1cccc(S(=O)(=O)N2[C@@H]3CNC[C@H]2C3c2ccc(-c3ccncc3)cc2)c1 (stereo partly drawn)	nt	nt	nt	-11	nt	nt
COc1ccc(C(=O)Nc2ccccc2C(=O)NC(Cc2ccc(O)cc2)C(=O)NNC(=O)c2ccccc2Cl)cc1 (stereo not drawn)	-322	1	42*	-1	-5	5
Cc1ccc(C(=O)NC(NC(=O)c2ccc(C)cc2)C(Cl)Cl)cc1	2	-1	24*	nt	-17	1
O=C(COC(=O)/C=C/c1ccc([N+](=O)[O-])cc1)Nc1ccc(F)cc1	-7	1	19*	1	-6	5
Cc1ccc(C(=O)COC(=O)c2ccc3c(c2)C(=O)N(c2cccc4ncccc24)C3=O)cc1	-5	6.4*	49*	9	-1	5
CN(C)C(=O)[C@@H]1[C@@H](CO)[C@@H]2Cn3c(ccc(C4=CCCC4)c3=O)[C@@H]2N1C(=O)Cc1cccnc1	nt	nt	nt	20	nt	nt
CC(=O)Nc1ccc(NC(=O)c2ccc(N(Cc3ccccc3C)S(C)(=O)=O)cc2)cc1	7	0	20*	0	11	5
COc1ccc(NC(=O)Nc2ccc3c(c2)C(=O)N([C@H](C)CO)C[C@H](C)[C@H](CN(C)C(=O)NC2CCCCC2)OCCCC[C@H](C)O3)cc1	nt	nt	nt	-1	nt	nt
OCCN1CCN(c2nc(-c3ccccc3O)nc3ccccc23)CC1	-10	1	24*	11	-8	6
COc1ccc(-c2sc3ccccc3c2-c2ccc(O)cc2)cc1	-1	-1	2	-16	-5	nt
C[C@H]1CCCCO[C@@H](CN(C)C(=O)C2CCCCC2)[C@@H](C)CN([C@@H](C)CO)C(=O)c2cc(NC(=O)NC3CCCCC3)ccc2O1	nt	nt	nt	-24	nt	nt
C#CCOCCOCCOCCNc1nc(N2CCN(C(=O)[C@H]([C@@H](C)CC)n3cc([C@@H](N)CC(C)C)nn3)CC2)nc(N2CCN(C(=O)[C@H]([C@@H](C)CC)n3cc([C@@H](N)CC(C)C)nn3)CC2)n1	-11	0	31*	nt	-1	0
O=C(Nc1cccc(F)c1)N1CCCCN2[C@@H](CO)[C@H](c3ccc(C#Cc4ccccc4)cc3)[C@@H]2C1	nt	nt	nt	-5	nt	nt
SMILES	Neddyl block	Bfl-1 A1 inh	dFosB act-1	GSIS activator	Vif imaging	dFosB act-2
Cc1cc(NC(=O)c2cc(-c3ccccn3)nc3ccccc23)no1	-8	1	-16	nt	2	nt
CCCNC(=O)Nc1ccc2c(c1)C(=O)N(C)C[C@@H](OC)[C@@H](C)CN(Cc1ccncc1)[C@@H](C)CO2	nt	nt	nt	-1	nt	nt
O=C(COC(=O)CNS(=O)(=O)/C=C/c1ccccc1)Nc1cccc2ccccc12	-8	0	27*	-2	-1	-4
COc1ccc(Nc2nc(NN)nc(Nc3ccc(OC)cc3)n2)cc1	9	2	25*	6	3	1
COC(=O)c1ccc(/C=C2\Oc3ccccc3NC2=O)cc1	nt	-1	33*	0	-19	-7
C[C@H](CO)N1C[C@H](C)[C@H](CN(C)C(=O)c2ccc3c(c2)OCO3)Oc2cc(-c3ccncc3)ccc2S1(=O)=O	nt	nt	nt	8	nt	nt
O=C(OCC(O)C(O)C(O)COC(=O)c1ccccc1)c1ccccc1 (stereo not drawn)	-10	nt	2	-2	15	nt
CC(=O)Nc1ccc(NC(=O)c2ccc(NC(=O)c3ccccc3)cc2)cc1	27	0	27*	-3	0	4
Cc1ccc(NC(=O)c2ccc(OC(=O)CCN3C(=O)c4ccccc4C3=O)cc2)cc1	4	-4	35*	nt	nt	0
C[C@@H](NC(=O)Cn1cnc2c(NCc3ccccc3)ncnc21)c1cccc2ccccc12	-12	nt	38*	-2	nt	-2
COc1cc2c(cc1OC)-c1cc(Nc3cccc(C)c3)nc(=O)n1CC2	32	1	30*	51	-6	1
CN1CCN(Cc2nc3ccccc3c(=O)n2Cc2nc(-c3ccc4ccccc4c3)cs2)CC1	-50	1	27*!	2	-2	3
O=C(Nc1ccc(F)cc1)N1CC(=O)N2[C@@H](CO)[C@H](c3ccc(-c4ccc(F)cc4)cc3)[C@@H]2C1	nt	nt	nt	-37	nt	nt
O=C(c1cccc(S(=O)(=O)N2CCCCC2)c1)N1CCN(c2ccccc2)CC1	10	1	1	-3	8	nt
CC(=O)NC1=NN(C(C)=O)C(C)(c2ccc(C)o2)S1 (stereo not drawn)	0	0	3	-19	-1	nt
CCCNC(=O)Nc1ccc2c(c1)OC[C@@H](C)N(C(=O)C1CCCCC1)C[C@@H](C)[C@@H](OC)CN(C)C2=O	nt	nt	nt	-4	nt	nt
COc1cccc(CN2CC3(CCN(C(=O)Nc4c(C)noc4C)CC3)c3c([nH]c4cc(OC)ccc34)[C@@H]2CO)c1	nt	nt	nt	1	nt	nt
Cc1c(C(=O)OCC(=O)N2CC(=O)Nc3ccccc32)oc2ccccc12	-2	1	33*	24	11	-7

Screening data from PubChem.
